# Compound activity: PubChem, National Center for Advancing Translational Sciences (NCATS)
# Rows were chosen to be rich in hits. Some 8.7% of all compounds tested hit in one or more screens of this group.
# BAZ2B block = blocks human BAZ2B | Q9UIF8 | AlphaScreen BAZ2B-H3K14Ac peptide displacement | Potency, µM (highest dose often 114 µM), usual class: inhibitors | actives 4.4% (n = 360,000); note: nearly all actives have a fitted effect of over 60% in size
#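 AlphaScreen luminescence quantifies BAZ2B engagement of H3K14Ac peptide; the protein and biotinylated peptide are both at 50 nM final, buffer PBS pH 7.4 with 0.01% Tween-20, all steps at room temperature.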
# Sfp inh = inhibitors of Bacillus subtilis Sfp phosphopantetheinyl transferase; Q9F4F7; Biochemical Sfp PPTase activity, qHTS; Potency, µM, usual class: inhibitors; actives 3.5% (n = 310,000); AID 1490;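 note: the enzyme is Sfp with the accession as filed and its product quenches rhodamine fluorescence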
#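 Sfp 15 nM + cpd, 15 min RT; start w/ rhodamine-CoA 5 uM, BHQ-2-YbbR 12.5 uM (final); 50 mM Hepes pH 7.6, 10 mM MgCl2, 0.01% NP-40, 0.01% BSA; read 525/598 nm at 0 and 30 min.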
# 12-LOX inh = ALOX12 (human) lipoxygenase inhibition; actives 1.1% (n = 580,000); purified 12hLO, xylenol orange hydroperoxide absorbance; Potency, µM (series often up to 108 µM), usual class: inhibitors
#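 Purified human 12hLO (150 nM final) in 25 mM Hepes, 0.01% Triton X-100, pH 7.0 was preincubated 15 min at room temperature with compound. Then 40 uM arachidonic acid was added, 30 min. Hydroperoxide was read by Fe-XO absorbance ratio 573/405 nm.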
# JMJD2A Tudor inh = inhibitors of human JMJD2A Tudor domain. O75164. AlphaScreen JMJD2A-Tudor / H3K4me3 peptide binding. Potency, µM (titrated, usually from 114 µM), usual class: inhibitors. actives 4.4% (n = 390,000); note: nearly all actives have a fitted effect of over 50% in size
# Target sequence (O75164 whole entry, looked up, the tested form may be a part): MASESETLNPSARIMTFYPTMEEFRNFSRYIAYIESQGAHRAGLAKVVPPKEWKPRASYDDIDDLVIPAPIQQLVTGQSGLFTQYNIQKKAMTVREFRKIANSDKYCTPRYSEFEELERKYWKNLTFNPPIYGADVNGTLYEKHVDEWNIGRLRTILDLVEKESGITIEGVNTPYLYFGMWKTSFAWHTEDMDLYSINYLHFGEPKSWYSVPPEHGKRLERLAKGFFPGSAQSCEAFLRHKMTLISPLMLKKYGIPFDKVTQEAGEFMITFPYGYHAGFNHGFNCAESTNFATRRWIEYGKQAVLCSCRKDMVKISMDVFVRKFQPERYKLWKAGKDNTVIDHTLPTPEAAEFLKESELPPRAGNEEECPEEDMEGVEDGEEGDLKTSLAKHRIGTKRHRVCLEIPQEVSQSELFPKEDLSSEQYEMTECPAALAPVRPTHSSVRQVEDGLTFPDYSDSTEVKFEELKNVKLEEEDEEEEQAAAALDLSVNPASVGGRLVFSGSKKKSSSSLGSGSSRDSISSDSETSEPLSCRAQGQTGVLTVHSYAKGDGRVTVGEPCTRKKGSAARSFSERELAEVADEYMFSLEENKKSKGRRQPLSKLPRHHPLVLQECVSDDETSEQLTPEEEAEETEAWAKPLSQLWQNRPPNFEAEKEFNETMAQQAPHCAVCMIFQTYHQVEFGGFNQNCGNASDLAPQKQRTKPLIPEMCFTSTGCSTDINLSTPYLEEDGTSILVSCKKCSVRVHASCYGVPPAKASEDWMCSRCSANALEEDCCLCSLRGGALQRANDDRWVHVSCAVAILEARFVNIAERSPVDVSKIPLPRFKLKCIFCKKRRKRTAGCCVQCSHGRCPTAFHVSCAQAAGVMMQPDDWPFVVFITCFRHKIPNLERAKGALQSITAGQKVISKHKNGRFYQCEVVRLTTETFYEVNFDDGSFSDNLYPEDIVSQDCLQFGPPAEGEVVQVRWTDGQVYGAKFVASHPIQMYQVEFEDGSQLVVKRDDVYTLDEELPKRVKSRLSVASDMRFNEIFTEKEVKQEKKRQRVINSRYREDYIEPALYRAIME
# G9a inh = G9a (human) methyltransferase inhibition; Q96KQ7; G9a H3K9 monomethylation, AlphaScreen, 2 h; Potency, µM (titrated, usually from 102 µM), hits mostly inhibitors; actives 8.8% (n = 350,000); note: nearly all actives have a fitted effect of over 75% in size
#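 AlphaScreen detection with an anti-monomethyl H3K9 antibody quantified product after a 2 h room-temperature reaction containing 500 nM biotinylated H3K9 peptide, 20 µM SAM and 20 nM enzyme, which had been preincubated 15 min with compound.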
# HP1b binding inh = inhibitors of HP1-beta chromodomain binding to methylated histone tails; actives 0.56% (n = 390,000); Potency, µM (titrated, usually from 114 µM), actives largely listed as inhibitors; AID 540317; AlphaScreen HP1-beta / biotin-H3K9me3 peptide binding; P83916; note: nearly all actives have a fitted effect of over 70% in size
#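 AlphaScreen: HP1-beta (50 nM) preformed 30 min with biotin-H3(1-18)K9me3 peptide (50 nM) in PBS pH 7.4, 0.01% Tween-20. Compound added for 30 min at RT, then streptavidin donor/nickel chelate acceptor beads (10 ug/mL) for 30 min.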
# Numbers stand for hits; n = inactive; u = inconclusive; x = no result shown; [ ] = another dose, or the depositor's remark. Calls come from the whole dose curve; as a rule, active = well fitted curve in the direction sought with a large enough effect; inconclusive = small, poorly fitted or top-dose-only effect, or another doubt; inactive = no such curve, though single readings can be large; an effect the other way counts as inactive or inconclusive.
SMILES,BAZ2B block,Sfp inh,12-LOX inh,JMJD2A Tudor inh,G9a inh,HP1b binding inh
Cc1cc(NC(=O)CCC(=O)N(Cc2ccco2)C2(C(=O)NC3CCCC3)CCCCC2)no1,n,n,n,89µM,n,n
CCC(=O)Nc1ccc(C2(C(=O)NCC(C)C)CCCCC2)cc1,x,x,n,x,x,x
Fc1cc2[nH]c(=S)[nH]c2cc1Cl,n,n,n,n,6.3µM,n
CCCCSc1nc2c([nH]1)c(=S)n(C)c(=O)n2C,x,x,n,n,x,n
CN1C[C@@H](NC(=O)c2ccc(-c3ccccc3)cc2)C[C@H]1c1nc(-c2ccc(Cl)cc2)no1,x,x,n,x,x,x
COc1cc(/C=C(/C#N)C(=O)Nc2cccc(C(F)(F)F)c2)ccc1OC(F)F,x,x,n,x,x,x
CCCOc1ccc(OCCOCCNCc2ccccc2)cc1,u,n,u,18µM,32µM,u
O=C1C2C3C=CC(CNS(=O)(=O)c4ccccc4[N+](=O)[O-])(O3)C2C(=O)N1c1ccccc1 (centres undefined),n,28.2µM,n,u,4.47µM,u
O=c1oc(-c2cccc([N+](=O)[O-])c2)nc2ccccc12,n,n,n,n,44.7µM,n
CC(C)(C)c1ccc(S(=O)(=O)NCc2ccccn2)cc1,n,n,n,n,n[12.7 µM],n
CCc1ccc(-c2nn(-c3ccccc3)cc2C2SCC(=O)N2Cc2ccco2)cc1 (centres undefined),u,n,n,n,n,u
CCc1cc(C(=O)OC)c(NC(=O)CCC(=O)O)s1,n,20µM,n,n,14µM,u
CCOc1ccccc1-n1c(C)cc(C=O)c1C,n,n,n,n,n[12.7 µM],n
CC(C)c1ccc(S(=O)(=O)N2CC(c3nc(-c4ccncc4)no3)C2)cc1,x,x,n,x,x,x
CCn1cc(C(=O)O)c(=O)c2cc(F)c(N3CCN(C(=O)Nc4ccccc4)CC3)cc21,n,n,n,22µM,40µM,n
CCOc1ccccc1N1CCN(C(=S)NCc2ccco2)CC1,n,n,n,n,50.1µM,n
O=[N+]([O-])/C=C/c1cn(Cc2ccccc2)c2ccccc12,n,u,n,n,u,n
Fc1ccccc1CSCCNC(=S)Nc1ccccc1,x,x,35.5µM,x,x,x
O=C(NC1CCCCC1)N1Cc2[nH]cnc2C[C@H]1c1nc(-c2ccccc2)no1,x,x,n,x,x,x
CC(=O)Nc1ccc(NC(=O)c2ccccc2Nc2ccccc2)cc1,n,n,n,n,50µM,n
O=S(=O)(Nc1ccc(Nc2ccccc2)cc1)c1ccc(F)cc1,x,x,n,u,x,u
CC(C)c1ccc(NC2CCCN(C(=O)c3ccccc3-c3ncc[nH]3)C2)cc1 (centres undefined),56.2µM,n,n,u,44.7µM,n
O=C(O)CCc1ccc(-c2cccs2)n1NC(=O)c1ccco1,n,n,n,n,n,n
CCOC(=O)C1(Cc2ccccc2C(F)(F)F)CCN(CCCn2cccn2)CC1,n,n,n,n,n,n
CCN(C(=O)CN1C(=O)/C(=C/c2ccccc2)SC1=S)C1CCS(=O)(=O)C1 (centres undefined),n,n,n,n,n,n
SMILES,BAZ2B block,Sfp inh,12-LOX inh,JMJD2A Tudor inh,G9a inh,HP1b binding inh
Cc1ccc(S(=O)(=O)Nc2ccc(Cl)cc2O)cc1,x,x,28µM,x,x,x
Cc1ccc(NC(=O)C(C)SCc2nc3sc4c(c3c(=O)[nH]2)CCCC4)nc1 (centres undefined),n,n,n,n,n,n
Nc1ccc2cc3ccc(N)cc3nc2c1,x,n,u,x,28µM,x
Cc1cc(C(=O)COC(=O)c2cccn2C)c(C)n1Cc1ccco1,45µM,n,n,50µM,18µM,u
Cc1ccc(N2NC(=O)/C(=C/c3ccc(-c4ccc(Cl)c(C(=O)O)c4)o3)C2=O)cc1,u,n,u,u,45µM,n
CC(=O)N1CCC(N2CCOC[C@H]2c2ncc(-c3cccnc3)[nH]2)CC1,x,x,n,x,x,x
Nc1cc2c(cc1[N+](=O)[O-])-c1ccccc1C2=NO,x,x,n,28.2µM,x,u
CCCN(CCC)S(=O)(=O)c1ccc(C(=O)Nc2nnc(COC)o2)cc1,u,n,n,n,n,n
O=C(NNC(=O)c1cccc([N+](=O)[O-])c1)c1ccncc1,n,n,n,n,n[0.501 µM],n
Cc1ccc(C)c(S(=O)(=O)c2c(N)n(/N=C/c3ccco3)c3nc4ccccc4nc23)c1,u,50.1µM,n,n,50.1µM,n
COc1ccc(S(=O)(=O)NCC(c2cccnc2)N2CCN(c3ccc(F)cc3)CC2)cc1C (centres undefined),u,n,n,u,u,n
COc1ccc(-c2cc([C@H]3[C@@H]4C=CCC[C@@]4(C)C(=O)N3Cc3ccccc3)ccc2F)cc1OC,n,u,11.2µM,n,n,n
Oc1ccc(CCNc2c3ccccc3nc3ccccc23)cc1O,u,u,u,28µM,n[0.501 µM],n
C[C@H](N)c1nnc(SCC(N)=O)o1,56.2µM,n,n,n,12.6µM,n
COc1ccc(OC)c(CNC(=O)c2c(OC)cc(=O)n3c2CCCC3)c1,x,x,n,x,x,x
Clc1ccc(Cl)c(OCCCCN2CCCCC2)c1,u,n,u,32µM,8.9µM,u
CN(C(=O)CSc1nc2cc([N+](=O)[O-])ccc2n1-c1ccc(F)cc1)C1CCS(=O)(=O)C1 (centres undefined),n,n,n,79µM,20µM,n
CC(=O)Nc1ccc2c(COC(=O)CC3Sc4ccccc4NC3=O)cc(=O)oc2c1 (centres undefined),56.2µM,n,n,79.4µM,x,u
O=C(COC(=O)c1cc(-c2cccs2)nc2ccccc12)NCc1ccco1,u,22µM,n,u,u,n
CCCS(=O)(=O)N1CCCC(Cc2noc(-c3ccncc3)n2)C1 (centres undefined),x,x,n,x,x,x
O=C(Cc1cccc(F)c1)N1CCC2(CCC(=O)N(CC3CC3)CC2)CC1,x,x,n,x,x,x
CN(C)CCCNC(=O)C(=O)NCC1OCCN1S(=O)(=O)c1cccs1 (centres undefined),n,79µM,n,n,x,n
O=C(O)C(=O)/C(=C/c1ccsc1)c1ccc2ccccc2n1,x,x,8.91µM,x,x,x
CCCn1nnnc1NC(=O)c1ccc(C)cc1Cl,56.2µM,n,n,u,22.4µM,n
CCN(CC)c1ccc(/C=N/N2CCOCC2)cc1,u,n,u,u,11.2µM,u
Cc1nc2ccccc2c2oc(C(=O)N3CCN(C4CCCCC4)CC3)cc12,n,n,n,n,n,n
O=C(Nc1c2ccccc2nc2ccccc12)C(Cl)(Cl)Cl,n,n,x,n,45µM,n
